PubChem BioAssay AID540335 (Broad Institute, 2011)
Out of some 1,300 compounds screened, about 270 (21%) were called active.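 The calls were made as follows: active = dose-dependent rise or fall in viability, either side of zero, with half-maximal concentration at or below a set limit; inconclusive = flat curve at 30 to 70% viability loss, or poor fit; inactive = flat within 30% either way, or potency beyond limit.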 Only a sample is shown. Entries with a potency or affinity are not part of this list.

Assay: A375 melanoma cell viability reduction, dose response, counter-screen for MITF modulator project, cherry-pick samples, set 2 (AID 540335);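 also: A375 human melanoma cells which do not depend on MITF; 0% = median of neutral control wells and 100% = double that signal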
Conditions: CellTiter-Glo ATP luminescence, 24 h; series mostly up to 35 µM; activity change, negative = decreased viability: at the top concentration

SMILES	activity change, negative = decreased viability
CN(C(=O)/C=C/c1ccc([N+](=O)[O-])s1)c1ccccc1	-12.6% (inactive)
Cc1scc(C(=O)N/N=C/c2ccc([N+](=O)[O-])o2)c1C	-10.2% (inactive)
CCCCCCN1C=CC(=C2C(=O)c3ccccc3C2=O)C=C1	-11.3% (inactive)
O=C1CN(C(=O)Cn2ncc(Cl)c(Cl)c2=O)c2ccccc2N1	36.1% (inactive)
Cc1ccc(C(=O)N/N=C/c2ccc([N+](=O)[O-])s2)cc1	-10.8% (inactive)
Cc1ccc(C)c(C(=O)Cn2ncc(Cl)c(Cl)c2=O)c1	78.1% (inactive)
C=CCNc1nc(-c2ccccn2)nnc1-c1ccccc1	-21.7% (inactive)
Clc1cccc(-c2nc(-c3ccccn3)no2)c1	-22.9% (inactive)
O=C(Nc1ccc(S(=O)(=O)N2CCCCCC2)cc1)c1[nH]ncc1[N+](=O)[O-]	-21% (inactive)
O=C(O)c1ccc(N/N=C/c2ccc(OC(=O)c3cccc(Cl)c3)cc2)cc1	1.31% (inactive)
CC(C)CC(=O)NC(c1cccs1)c1ccc2cccnc2c1O (stereo not given)	-35.5% (inactive)
O=C(CCl)Nc1ccc(Sc2ccc(NC(=O)CCl)cc2)cc1	75.1% (inactive)
COc1ccccc1-c1nc(-c2ccc(C)nc2OC)no1	10.9% (inactive)
COc1ccccc1-c1nnc(-c2ccc(C)cc2)o1	7.71% (inactive)
Cn1c(SC2=CS(=O)(=O)c3ccccc32)nc2ccccc21	-10.8% (inactive)
CCN1CCc2c(sc(NC(=O)c3ccc(S(=O)(=O)N4CCCCCC4)cc3)c2C(=O)NC)C1	-9.09% (inactive)
CC1(C)CC(NC(=O)c2ccc(Cl)c(S(=O)(=O)N(Cc3ccccc3)c3ccccc3)c2)CC(C)(C)N1	-56.2% (inactive)
COc1ccc(C(C(=O)NC2CCCCC2)N(C(=O)CCl)c2ccc(OC)cc2)cc1 (stereo not given)	-7.56% (inactive)
C#CC(=O)N(c1ccc(OC)cc1OC)C(C(=O)NC1CCCC1)c1cccs1 (stereo not given)	-6.23% (inactive)
C(#Cc1ccccc1)C[N+]1(CC#Cc2cccc3ccccc23)CCCC1	-24.6% (inactive)
CCOc1ccc2nc(C)cc(Nc3cccc([N+](=O)[O-])c3)c2c1	-48.8% (inactive)
CC(=O)OCCNc1cc(Sc2nc3ccccc3[nH]2)c2nonc2c1[N+](=O)[O-]	1.78% (inactive)
O=C(Nc1cc(-c2nc3ncccc3o2)ccc1Cl)c1ccc([N+](=O)[O-])o1	-5.78% (inactive)
O=C(O)c1cccc(N/N=C/c2ccc(OC(F)(F)F)cc2)c1	14.9% (inactive)
O=C(Cn1ncc(Cl)c(Cl)c1=O)NCC1CCCCC1	-26.7% (inactive)
COc1ccc(C(=O)/C=C(\C)Nc2ccc3c(c2)OCO3)cc1	0.308% (inactive)
O=C(CSc1ccccn1)c1ccc2c(c1)OCO2	9.9% (inactive)

SMILES	activity change, negative = decreased viability
Cc1cc(C(=O)CN2C(=O)c3ccccc3S2(=O)=O)c(C)n1-c1ccccc1	6.79% (inactive)
Cc1cccnc1NC(=O)NC(=O)c1ccc(C(C)(C)C)s1	3.2% (inactive)
COc1ccc(CCn2c(=S)[nH]c3cc(C(=O)NCc4ccco4)ccc3c2=O)cc1OC	-33.1% (inactive)
Cc1cc(C)c2sc(N(CCCN(C)C)C(=O)COc3ccc(Cl)cc3)nc2c1	-86.6% (inactive)
CN(C)CCCNc1nc2sc3c(c2c(=O)n1CCc1ccccc1)CCCCC3	-16.3% (inactive)
COc1ccc(-n2cc(-c3ccc(C)cc3)[n+]3c2SCC3)cc1	-17.9% (inactive)
O=C(NCC1CCCCC1)C1(CC2CC(c3cccc(Br)c3)=NO2)CCNCC1 (stereo not given)	-96.6% (inactive)
Cc1ccc(C(C)C)c(OCc2nn(CC(=O)c3ccc(Cl)cc3)c3[n+]2CCCCC3)c1	-95.6% (inactive)
CCOC(=O)N1C(=O)[C@@](CC)(c2ccccc2)N1C(=O)OCC	4.08% (inactive)
O=C(N/N=C/c1ccc([N+](=O)[O-])o1)c1ccccc1-n1cccc1	-22.6% (inactive)
COC(=O)C1=C(C)N(Cc2ccccc2)C(=NCC(C)C)N[C@H]1c1cccc(C(F)(F)F)c1	-96.9% (inactive)
CCn1c(=O)c([N+](=O)[O-])c(Cl)c2ccccc21	5.11% (inactive)
COc1ccc(C(=O)/C=C/C(=O)N(CC(=O)NC2CCCCC2)Cc2cccs2)c(O)c1	-2.13% (inactive)
Cc1cnc(NC(=O)c2nn(C)cc2[N+](=O)[O-])s1	0.417% (inactive)
O=C(CSCC(=O)Nc1ccccc1)N/N=C/c1c(O)ccc2ccccc12	-31.7% (inactive)
Cn1cc(C(=O)N/N=C/c2c(O)ccc3ccccc23)ccc1=O	-38.1% (inactive)
CCc1ccccc1NC(=O)CN(C)C(=O)Cn1ncc(Cl)c(Cl)c1=O	80.5% (inactive)
CC(=O)N(C)C1=C(N2CCOCC2)C(=O)c2ccccc2C1=O	-38% (inactive)
COC(=O)c1ccc2c(c1O)C(=O)c1ccccc1C2=O	-37.2% (inactive)
CCN(CC)CCNC(=O)c1ccc(NC(=O)c2cn(-c3ccccc3)nc2-c2cccs2)cc1	-38.3% (inactive)
CCS(=O)(=O)c1ccc(N=Nc2ccc(O)c3ncccc23)c(OC)c1	-34% (inactive)
O=[N+]([O-])c1ccc(-n2nnnc2-c2ccccc2)c([N+](=O)[O-])c1	2.45% (inactive)
CCN1CCN(c2ccc(S(=O)(=O)N3CCCCC3)cc2NC(=O)/C=C/c2cccc(OC)c2OC)CC1	-14.7% (inactive)
CCN1CCN(c2ccc(S(=O)(=O)N3CCCCC3)cc2NC(=O)/C=C/c2ccc([N+](=O)[O-])cc2)CC1	-9.5% (inactive)
O=C(N/N=C/c1ccc([N+](=O)[O-])s1)C(O)c1ccccc1 (stereo not given)	-11.8% (inactive)
CC(/C=N/NC(=O)c1cc(-c2ccncc2)nc2ccccc12)=C\c1ccco1	14.4% (inactive)
CN1CCN(C2=C(NS(=O)(=O)c3ccccc3)C(=O)c3ccccc3C2=O)CC1	-10% (inactive)

SMILES	activity change, negative = decreased viability
O=C1C(Nc2ccccc2)=C(N2CCCCC2)C(=O)c2ccccc21	-22.7% (inactive)
CCN1c2ccccc2NC2C1C(C(C)=O)C(=O)N2c1ccc(Cl)cc1 (stereo not given)	-2.02% (inactive)
CCc1ccc(NC2=CC(=O)C(=O)c3ccccc32)cc1	-32.6% (inactive)
COC1=C(Nc2ccccc2)C(=O)c2ccccc2C1=O	-20.6% (inactive)
C=CCNC1=C(Cl)C(=O)c2ccccc2C1=O	-14.5% (inactive)
CCNC1=C(Cl)C(=O)c2ccccc2C1=O	-23.1% (inactive)
COC1=C(Nc2ccc(O)cc2)C(=O)c2ccccc2C1=O	-34.3% (inactive)
O=C(NC1=C(Nc2ccc(Cl)cc2)C(=O)c2ccccc2C1=O)c1ccccc1	-34.3% (inactive)
COc1ccc(C(=O)/C=C/C(=O)N(CC(=O)NC2CCCCC2)CC2CCCO2)c(O)c1 (stereo not given)	-33.5% (inactive)
CC1=NNC(=O)/C1=C\c1cn(-c2ccccc2)nc1-c1ccc(F)cc1	-11.5% (inactive)
Cc1ccc(-c2c[n+](Cc3ccc(Cl)c(Cl)c3)c3n2CCC3)cc1	-14.8% (inactive)
COc1cc(/C=C/C(=O)c2ccc3c(c2)OCCO3)cc(Br)c1OCC(=O)N(C)C	107% (inactive)
O=C(/C=C\c1ccccc1)NCC(=O)N/N=C/c1ccc(O)cc1O	-16.7% (inactive)
CC1CCN(CC(CS(=O)(=O)c2ccc([N+](=O)[O-])cc2)N2CCC(C)CC2)CC1 (stereo not given)	5.07% (inactive)
CCc1ccc(-c2cc(C(=O)Nn3cnnc3)c3ccccc3n2)cc1	-19.7% (inactive)
Cc1cc(C)cc(NC(=O)c2ccc([N+](=O)[O-])o2)c1	-28% (inactive)
O=C(CS(=O)c1ccc(C(F)(F)F)cc1[N+](=O)[O-])Oc1ccccc1 (stereo not given)	0.077% (inactive)
Cc1ccccc1-c1nc(CN2CCC(C(=O)NCCCN3CCCC(C)C3)CC2)c(C)o1 (stereo not given)	-2.83% (inactive)
Cc1cc(C)c2c(N)c(C(=O)N/N=C/c3ccccc3)sc2n1	12.6% (inactive)
Cc1cc(C)c2nc3nc(C)cc(C)c3c(N)c2c1	-9.13% (inactive)
Cc1oc(-c2ccc(Cl)cc2)nc1CN1CCC(C(=O)NCCCN2CCCC(C)C2)CC1 (stereo not given)	-19.6% (inactive)
FC(F)(F)c1cc(CCN2CCNC[C@@H]2Cc2ccccc2)cc(C(F)(F)F)c1	-94.9% (inactive)
O=C(N/N=C\c1ccc([N+](=O)[O-])s1)c1cncc(Br)c1	-26.1% (inactive)
C#CCCc1ccccc1/C=[N+](/C)[O-]	3.43% (inactive)
N#C/C(=C(/O)c1ccc([N+](=O)[O-])o1)c1nc2ccccc2[nH]1	-27.3% (inactive)
O=C(COc1ccc2c(c1)CCC2)N1CCc2ccccc21	8.68% (inactive)
O=C(CCl)N1c2ccccc2SCC1c1ccccc1 (stereo not given)	-37% (inactive)

SMILES	activity change, negative = decreased viability
O=C(Cn1ncc(Cl)c(Cl)c1=O)N1CCOCC1	38.5% (inactive)
CC(=O)Nc1ccc(S(=O)(=O)NC2=C(N3CCN(C)CC3)C(=O)c3ccccc3C2=O)cc1	-33.5% (inactive)
O=C(Nc1cnc2ccccn2c1=O)c1ccc(F)cc1	4.12% (inactive)
CN(C)c1nc(C=C(C#N)C#N)c(Cl)n1-c1ccc(F)cc1	-10.1% (inactive)
O=[N+]([O-])c1ccc(/C=N/n2cnc3ccccc32)s1	-23.5% (inactive)
CC1CCCC(NC(=O)NC(=O)CCl)C1C (stereo not given)	-12.3% (inactive)
Cc1cc(Br)ccc1NC(=O)CNC(=O)Cn1ncc(Cl)c(Cl)c1=O	-5.62% (inactive)
Cc1ccc(NC(=O)Cn2ncc(Cl)c(Cl)c2=O)cc1S(=O)(=O)N1CCCCC1	-14.3% (inactive)
Cn1nnnc1Sc1ncnc2scc(-c3ccc(C#N)cc3)c12	29.3% (inactive)
CCN1c2ccccc2NC2N=C(OC)C(c3ccccc3)C21 (stereo not given)	-35.9% (inactive)
COCCN(CC(=O)NC1CCCCC1)C(=O)/C=C/C(=O)c1ccc(OC)cc1O	10.5% (inactive)
Cc1ccc(-c2c[n+](Cc3ccc(Cl)cc3)c3n2CCC3)cc1	-3.64% (inactive)
Cc1[nH]c2ccccc2c1C(=O)CCl	-3.71% (inactive)
CC(C)C(CCNC1CCN(C)CC1)c1ccc(Cl)cc1 (stereo not given)	-4.07% (inactive)
CCN1CCN(C2=C(NS(=O)(=O)c3ccc(Br)cc3)C(=O)c3ccccc3C2=O)CC1	-15.8% (inactive)
CC1CCC(C(C)C)C(OC(=O)C[n+]2cc(-c3ccc(Cl)cc3)n3c2CCCCC3)C1 (stereo not given)	-67.3% (inactive)
O=C(O)c1cccc(NC(=S)N/N=C/c2ccccn2)c1	-11.9% (inactive)
Cc1ccc(C(=O)c2no[n+]([O-])c2C(=O)c2ccc(C)cc2)cc1	-8.72% (inactive)
COc1ccc(C(=O)/C=C/C(=O)N(CC(=O)NC2CCCCC2)Cc2ccccc2)c(O)c1	-10.6% (inactive)
O=C(Nc1ccc(Cl)c(S(=O)(=O)N2CCOCC2)c1)c1ccc(OCC2CCCO2)cc1 (stereo not given)	-37.8% (inactive)
O=C(Nc1ccccc1N1CCOCC1)c1ccc([N+](=O)[O-])s1	-14.6% (inactive)
O=C(Nc1nc(-c2ccccn2)cs1)c1ccc(F)c(S(=O)(=O)N2CCOCC2)c1	-27.2% (inactive)
COc1ccc(/C=C2\SC(=O)N(CCCC(=O)Nc3cc(Cl)ccc3C(=O)O)C2=O)cc1	10.5% (inactive)
Cn1cccc1-c1cc(C(=O)N/N=C/c2cc(Br)ccc2O)[nH]n1	-30% (inactive)
